About 2,000 (36%) of roughly 5,500 compounds were called active. About 18% were inconclusive and are not listed. No stated cut-off is given here; in the data, active means normalized growth mostly below about 0.91 (no sharp cut-off); inconclusive means no clear call, values can overlap the other calls; inactive means mostly above about 0.92. The list shows a part of the results.
Assay: chemical genetic growth profiling, strain panel (AID 1159580);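 further: tested at 20 µM; growth read once vehicle control cultures reached saturation at 30 °C; 1 = growth at the plate median or of vehicle wells; lower values mean less growth of the strain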
Conditions: S. cerevisiae deletion strains, growth OD

Measured: normalized growth

Cc1[nH]c2ccc(O)cc2c1CCN
inactive: locus YAL040C, strain CLN3, active compounds read low 1 | locus YCL061C, strain MRC1 (second series), active compounds read low 1.01 | locus YDR363W, strain ESC2, active compounds read low 1.05 | locus YER002W, strain NOP16, active compounds read low 1 | locus YMR263W, strain SAP30, active compounds read low 1.01 | locus YNL153C, strain GIM3, active compounds read low 1.03 | locus YNL175C, strain NOP13, active compounds read low 1.01 | locus YNL197C, strain WHI3, active compounds read low 0.987 | locus YNL224C, strain SQS1, active compounds read low 0.996 | locus YNL322C, strain KRE1, active compounds read low 1.02 | locus YOR083W, strain WHI5 (second series), active compounds read low 0.999

From PubChem BioAssay AID1159580 (chemical genetic matrix, 2015)
